Test results from ChEMBL document CHEMBL1961873, “Compounds: GSK PKIS; Assays: Nanosyn kinase panel” (2012).

How the values were obtained:
[1] = biological target: Mitogen-activated protein kinase kinase kinase kinase 4 (Homo sapiens) (UniProt O95819); conditions: at 1 µM;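 further: reported figure is an averaged inhibition value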
[2] = biological target: Dual specificity mitogen-activated protein kinase kinase 1 (Homo sapiens) (UniProt Q02750); conditions: at 0.1 µM
[3] = biological target: Dual specificity mitogen-activated protein kinase kinase 1 (Homo sapiens) (UniProt Q02750); conditions: at 1 µM
[4] = biological target: Misshapen-like kinase 1 (Homo sapiens) (UniProt Q8N4C8); conditions: at 0.1 µM
[5] = biological target: Misshapen-like kinase 1 (Homo sapiens) (UniProt Q8N4C8); conditions: at 1 µM
[6] = biological target: T1, Serine/threonine-protein kinase 4 (Homo sapiens) (UniProt Q13043); conditions: at 0.1 µM
T1 sequence (whole entry): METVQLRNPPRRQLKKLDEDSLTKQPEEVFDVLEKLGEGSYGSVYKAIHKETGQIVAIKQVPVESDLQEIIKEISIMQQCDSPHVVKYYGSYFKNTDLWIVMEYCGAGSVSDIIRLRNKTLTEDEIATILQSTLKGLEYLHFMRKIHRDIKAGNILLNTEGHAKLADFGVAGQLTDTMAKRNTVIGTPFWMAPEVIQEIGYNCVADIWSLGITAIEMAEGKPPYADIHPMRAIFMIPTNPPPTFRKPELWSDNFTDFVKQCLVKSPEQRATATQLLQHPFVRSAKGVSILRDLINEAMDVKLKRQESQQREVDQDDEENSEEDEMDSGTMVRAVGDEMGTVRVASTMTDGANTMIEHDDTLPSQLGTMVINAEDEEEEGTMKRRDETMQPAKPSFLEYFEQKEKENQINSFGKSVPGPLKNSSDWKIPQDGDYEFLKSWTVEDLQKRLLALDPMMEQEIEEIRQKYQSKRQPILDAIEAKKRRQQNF

[7] = biological target: T1, Serine/threonine-protein kinase 4 (Homo sapiens); conditions: at 1 µM
[8] = biological target: T2, Serine/threonine-protein kinase 3 (Homo sapiens) (UniProt Q13188); conditions: at 0.1 µM
T2 sequence (whole entry): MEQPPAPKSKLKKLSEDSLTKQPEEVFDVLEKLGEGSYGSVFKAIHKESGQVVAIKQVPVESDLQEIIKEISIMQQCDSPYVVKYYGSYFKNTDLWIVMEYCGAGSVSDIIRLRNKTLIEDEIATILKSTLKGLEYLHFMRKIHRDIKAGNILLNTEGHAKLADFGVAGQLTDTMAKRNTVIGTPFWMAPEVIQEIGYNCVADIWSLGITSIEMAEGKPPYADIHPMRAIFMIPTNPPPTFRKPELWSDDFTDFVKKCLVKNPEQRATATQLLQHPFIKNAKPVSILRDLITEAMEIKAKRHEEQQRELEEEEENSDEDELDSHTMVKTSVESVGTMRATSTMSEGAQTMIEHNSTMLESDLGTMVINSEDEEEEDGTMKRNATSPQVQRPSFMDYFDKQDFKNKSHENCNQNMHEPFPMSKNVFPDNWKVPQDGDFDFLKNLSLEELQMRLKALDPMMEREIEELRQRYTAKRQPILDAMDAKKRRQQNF

[9] = biological target: T2, Serine/threonine-protein kinase 3 (Homo sapiens); conditions: at 1 µM
[10] = biological target: Serine/threonine-protein kinase 26 (Homo sapiens) (UniProt Q9P289); conditions: at 0.1 µM
Sequence of Serine/threonine-protein kinase 26 (Homo sapiens) (Q9P289 2-416 limits assumed): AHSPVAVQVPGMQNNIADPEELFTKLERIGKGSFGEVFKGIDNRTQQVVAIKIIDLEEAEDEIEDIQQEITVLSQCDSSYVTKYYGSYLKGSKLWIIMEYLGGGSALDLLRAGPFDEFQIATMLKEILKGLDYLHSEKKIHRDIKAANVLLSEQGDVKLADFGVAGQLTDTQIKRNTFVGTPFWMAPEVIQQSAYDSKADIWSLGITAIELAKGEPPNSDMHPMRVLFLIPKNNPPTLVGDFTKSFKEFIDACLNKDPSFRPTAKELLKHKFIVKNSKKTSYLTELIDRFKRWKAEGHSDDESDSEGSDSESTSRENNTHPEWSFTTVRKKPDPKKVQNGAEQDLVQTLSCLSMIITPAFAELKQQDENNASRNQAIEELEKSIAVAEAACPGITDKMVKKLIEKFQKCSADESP

Sequence of Misshapen-like kinase 1 (Homo sapiens) (Q8N4C8 whole entry, looked up): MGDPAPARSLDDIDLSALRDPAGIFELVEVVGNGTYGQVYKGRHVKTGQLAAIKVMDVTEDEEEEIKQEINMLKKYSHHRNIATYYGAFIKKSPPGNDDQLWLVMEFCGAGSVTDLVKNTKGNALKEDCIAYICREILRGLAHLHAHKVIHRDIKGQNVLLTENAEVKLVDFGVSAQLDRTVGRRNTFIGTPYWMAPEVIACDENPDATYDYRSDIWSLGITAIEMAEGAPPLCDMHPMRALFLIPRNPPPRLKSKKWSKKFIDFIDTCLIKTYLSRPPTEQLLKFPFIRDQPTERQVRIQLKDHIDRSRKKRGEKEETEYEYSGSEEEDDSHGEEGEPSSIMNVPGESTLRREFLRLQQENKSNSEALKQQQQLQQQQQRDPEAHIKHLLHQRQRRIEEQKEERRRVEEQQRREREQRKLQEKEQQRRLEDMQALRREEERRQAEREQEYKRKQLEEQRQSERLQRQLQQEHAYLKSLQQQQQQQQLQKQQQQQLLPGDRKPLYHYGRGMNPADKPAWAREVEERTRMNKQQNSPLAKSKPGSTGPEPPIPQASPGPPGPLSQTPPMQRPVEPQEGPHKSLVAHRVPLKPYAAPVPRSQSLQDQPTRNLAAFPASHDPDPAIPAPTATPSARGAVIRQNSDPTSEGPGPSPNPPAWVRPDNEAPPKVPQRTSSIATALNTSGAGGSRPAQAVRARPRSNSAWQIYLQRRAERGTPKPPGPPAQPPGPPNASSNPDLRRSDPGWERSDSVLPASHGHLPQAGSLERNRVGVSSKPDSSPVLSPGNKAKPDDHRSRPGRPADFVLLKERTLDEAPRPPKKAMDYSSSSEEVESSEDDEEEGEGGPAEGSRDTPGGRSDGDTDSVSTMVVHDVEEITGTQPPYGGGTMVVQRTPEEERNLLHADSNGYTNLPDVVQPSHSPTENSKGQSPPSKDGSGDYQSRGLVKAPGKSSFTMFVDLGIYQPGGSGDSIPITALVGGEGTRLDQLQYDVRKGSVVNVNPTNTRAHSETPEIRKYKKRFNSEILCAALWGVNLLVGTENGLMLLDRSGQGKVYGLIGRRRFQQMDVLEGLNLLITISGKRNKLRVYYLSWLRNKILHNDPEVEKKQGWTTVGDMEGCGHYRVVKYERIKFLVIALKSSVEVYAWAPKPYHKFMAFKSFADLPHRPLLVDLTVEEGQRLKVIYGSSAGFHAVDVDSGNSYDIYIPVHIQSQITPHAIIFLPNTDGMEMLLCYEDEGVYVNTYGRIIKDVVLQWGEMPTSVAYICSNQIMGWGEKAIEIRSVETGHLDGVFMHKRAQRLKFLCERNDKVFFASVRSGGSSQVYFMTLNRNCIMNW
Sequence of Dual specificity mitogen-activated protein kinase kinase 1 (Homo sapiens) (Q02750 whole entry): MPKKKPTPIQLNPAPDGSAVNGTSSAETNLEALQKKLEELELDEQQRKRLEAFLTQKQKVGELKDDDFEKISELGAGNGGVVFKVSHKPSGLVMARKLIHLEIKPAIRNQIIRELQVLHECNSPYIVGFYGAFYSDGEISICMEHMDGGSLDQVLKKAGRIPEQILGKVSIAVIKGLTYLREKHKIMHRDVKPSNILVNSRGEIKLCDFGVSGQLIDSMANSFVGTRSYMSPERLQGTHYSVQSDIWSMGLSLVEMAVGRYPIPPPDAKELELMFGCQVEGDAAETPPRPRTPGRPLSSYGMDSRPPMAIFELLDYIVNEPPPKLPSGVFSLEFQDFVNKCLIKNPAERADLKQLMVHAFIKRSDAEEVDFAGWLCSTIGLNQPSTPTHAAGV
Sequence of Mitogen-activated protein kinase kinase kinase kinase 4 (Homo sapiens) (O95819 2-1239 limits assumed): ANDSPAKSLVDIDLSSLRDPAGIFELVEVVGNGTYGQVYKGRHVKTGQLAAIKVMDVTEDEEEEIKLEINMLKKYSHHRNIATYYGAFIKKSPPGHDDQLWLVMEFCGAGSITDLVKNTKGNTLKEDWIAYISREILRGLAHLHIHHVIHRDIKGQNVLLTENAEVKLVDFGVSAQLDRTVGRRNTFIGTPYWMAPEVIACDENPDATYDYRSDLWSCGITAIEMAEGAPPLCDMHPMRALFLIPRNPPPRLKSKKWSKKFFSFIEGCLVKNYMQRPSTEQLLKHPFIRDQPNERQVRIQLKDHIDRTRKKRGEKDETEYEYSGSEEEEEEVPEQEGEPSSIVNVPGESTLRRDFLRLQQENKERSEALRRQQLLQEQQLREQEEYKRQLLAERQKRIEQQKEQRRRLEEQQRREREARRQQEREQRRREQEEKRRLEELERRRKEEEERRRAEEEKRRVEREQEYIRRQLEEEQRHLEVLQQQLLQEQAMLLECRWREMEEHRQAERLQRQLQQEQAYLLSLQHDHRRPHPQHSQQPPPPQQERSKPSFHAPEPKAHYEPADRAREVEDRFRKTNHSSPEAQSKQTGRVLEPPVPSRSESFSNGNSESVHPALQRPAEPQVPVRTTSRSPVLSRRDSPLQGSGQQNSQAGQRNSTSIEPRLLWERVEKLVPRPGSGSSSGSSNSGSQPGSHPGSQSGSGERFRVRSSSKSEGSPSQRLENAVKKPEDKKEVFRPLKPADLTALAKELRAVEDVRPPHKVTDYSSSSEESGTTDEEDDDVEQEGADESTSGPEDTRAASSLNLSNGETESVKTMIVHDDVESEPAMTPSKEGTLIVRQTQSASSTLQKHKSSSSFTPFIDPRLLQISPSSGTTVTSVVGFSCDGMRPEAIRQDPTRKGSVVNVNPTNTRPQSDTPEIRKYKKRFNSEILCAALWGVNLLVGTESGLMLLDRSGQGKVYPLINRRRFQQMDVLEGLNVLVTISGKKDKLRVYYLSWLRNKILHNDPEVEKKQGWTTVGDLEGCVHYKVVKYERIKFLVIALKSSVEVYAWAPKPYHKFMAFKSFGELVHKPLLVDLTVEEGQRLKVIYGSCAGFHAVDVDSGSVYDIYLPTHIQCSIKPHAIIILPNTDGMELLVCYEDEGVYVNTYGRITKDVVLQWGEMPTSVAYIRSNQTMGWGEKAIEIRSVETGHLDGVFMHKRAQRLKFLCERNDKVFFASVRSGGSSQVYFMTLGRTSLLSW

Row | SMILES | inhibition [1] [%] | inhibition [2] [%] | inhibition [3] [%] | inhibition [4] [%] | inhibition [5] [%] | inhibition [6] [%] | inhibition [7] [%] | inhibition [8] [%] | inhibition [9] [%] | inhibition [10] [%]
1 | COc1cc2ncn(-c3cc(O[C@H](C)c4ccccc4Cl)c(C(N)=O)s3)c2cc1OC | 18.6 | 4.68 | 4.4 | 5.71 | 16.9 | 40.3 | 77 | 34.7 | 73.8 | -3.36
2 | COc1cc2ncn(-c3cc(OCc4ccccc4C(F)(F)F)c(C(N)=O)s3)c2cc1OC | 30.1 | 2.39 | 2.9 | 7.46 | 25.5 | 14.3 | 55.5 | 15.2 | 52.8 | -4.21
3 | Fc1cccc(COc2ccc(Nc3ncnc4cc(-c5ccc[nH]5)sc34)cc2Cl)c1 | 13.9 | 3.99 | 3.24 | 6.08 | 12.7 | 0.61 | 2.35 | 1.18 | 3.32 | -0.07
4 | Fc1cccc(COc2ccc(Nc3ncnc4sc(-c5cccs5)cc34)cc2Cl)c1 | 6.34 | 2.3 | 4 | 1.45 | 2.51 | 0.07 | 0.3 | -1.67 | -0.19 | -0.02
5 | CCn1c(-c2nonc2N)nc2cncc(C(=O)N3CC[C@H](N)C3)c21 | 5.7 | 6.85 | 6.13 | 7.01 | 6.82 | 3.69 | 4.11 | 4.28 | 4.87 | -0.5
6 | COc1cc2c(cc1Nc1nc(N3CCc4ccccc43)c3cc[nH]c3n1)N(C(=O)CN(C)C)CC2 | 2.27 | 1.49 | 2.14 | 3.79 | -0.01 | 5.66 | 6.86 | 6.28 | 5.22 | -0.61
7 | CS(=O)(=O)Nc1ccc(N/C=C2\C(=O)Nc3ccccc32)cc1 | 73 | -3.18 | -0.2 | 11.8 | 63.8 | 6.72 | 51.9 | -0.42 | 24.6 | 0.42
8 | O=C(Nc1n[nH]c2nc(-c3ccco3)c(Br)cc12)C1CC1 | 8.55 | 3.9 | 3.63 | 5.14 | 8.29 | 5.17 | 4 | 6.08 | 5.58 | -1.82
9 | c1cnn2ncc(-c3ccnc(Nc4ccc5c(c4)OCCO5)n3)c2c1 | 51.5 | 7.35 | 27.8 | 9.95 | 40.4 | 7.88 | 19.1 | 7.54 | 16.1 | -1.31
10 | O=C1NC(=O)C(c2ccccc2Cl)=C1Nc1cccc(O)c1 | 6.87 | 1.44 | 1.89 | 3.8 | 5.96 | 7.3 | 27.2 | 7.12 | 22.5 | -0.62
11 | COC(=O)Nc1nc2cc(Oc3ccc(NC(=O)Nc4cccc(C(=O)O)c4)cc3)ccc2[nH]1 | 5.9 | 0.36 | 0.97 | 1.59 | 4.38 | 7.79 | 11.2 | 7.55 | 10.9 | 1.75
12 | COc1cc(C=NNc2ncnc3c2cnn3-c2ccccc2)ccc1O | 70.6 | 1.68 | 1.06 | 24 | 64.7 | 2.58 | 11.5 | 3.41 | 6.24 | 1.85
13 | NS(=O)(=O)c1cccc(-c2ccc3c(NC(=O)C4CC4)n[nH]c3c2)c1 | 10 | -1.43 | 2.83 | 1.11 | 8.09 | -3.97 | -4.72 | -3.79 | -2.35 | 0
14 | CCN1CCC(CC(=O)Nc2n[nH]c3nc(-c4cccs4)c(Br)cc23)CC1 | 9.82 | -3.83 | -4.66 | -1.72 | 5.84 | -4.72 | -4.38 | -4.72 | -2.74 | 2.05
15 | CCn1c(-c2nonc2N)nc2ccncc21 | 3.87 | 2.48 | 1.41 | 3.12 | 3.29 | 2.91 | 1.83 | 3.05 | 1.74 | 1.67
16 | Cc1ccc(NC(=O)c2ccnc(N3CCCC3)c2)cc1-c1ccc(C(=O)NCC2CC2)cc1 | 10.9 | 5.95 | 5.8 | 11.6 | 10.5 | 8.79 | 9.83 | 9.39 | 9.53 | 4.41
17 | Cc1nn(C)c2cc(N(C)c3ccnc(Nc4cccc(S(N)(=O)=O)c4)n3)ccc12 | 84.1 | 3.83 | 4.09 | 44.2 | 83.8 | 1.85 | 3.69 | 1.21 | 3.34 | -0.82
